Experimental data: PubChem BioAssay
Results filed as inconclusive are left out. Active and inactive are the calls of the source.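 How the source made its calls, unless noted: active means normalized viability below 100% at a tested concentration; inactive means the rest.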 Where a SMILES comes first, the peptide text is derived from it. The star is where a group is joined. Cbz = O=C(OCc1ccccc1)*

What was measured:
[1] = viability loss in pontine glioma line – cell-based, SU-DIPG-XVII, MIPE5.0, CellTiter-Glo, qHTS, dose response (AID 1347060; cut-off not given, nearly all actives have AC50 up to about 26 µM;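 on AC50: cells exposed to compound for 48 hours before viability readout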); settings: CellTiter-Glo ATP luminescence
[2] = viability loss in pontine glioma line – cell-based, JHH-DIPG-1, MIPE4.0, CellTiter-Glo, qHTS, dose response (AID 1347062; cut-off not given, nearly all actives have AC50 up to about 27 µM;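 on AC50: cells exposed to compound for two days before readout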); settings: JHH-DIPG-1 viability, CellTiter-Glo ATP luminescence
[3] = viability loss in pontine glioma line – cell-based, SU-DIPG-IV, MIPE4.0, CellTiter-Glo, qHTS, dose response (AID 1347063; cut-off not given, nearly all actives have AC50 up to about 30 µM;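 further: compound exposure lasted 48 hours before the viability readout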); settings: CellTiter-Glo ATP luminescence
[4] = viability loss in pontine glioma line – cell-based, SU-DIPG-XIII, MIPE5.0, CellTiter-Glo, qHTS, dose response (AID 1347064; cut-off not given, nearly all actives have AC50 up to about 23 µM;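 on AC50: cells exposed to compound for 48 hours before the viability read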); settings: CellTiter-Glo ATP luminescence
[5] = viability loss in pontine glioma line – cell-based, SU-DIPG-XXV, MIPE5.0, CellTiter-Glo, qHTS, dose response (AID 1347065; cut-off not given, nearly all actives have AC50 up to about 26 µM;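 further: cells exposed to compound for 48 hours before ATP readout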); settings: CellTiter-Glo ATP luminescence
[6] = growth inhibition of DIPG cells – cell-based, MIPE4.0 library, CellTiter-Glo luminescence, qHTS (AID 1347066; cut-off not given, nearly all actives have AC50 up to about 30 µM;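 further: cells exposed to compound for 48 hours before readout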); settings: SU-DIPG-VI viability, CellTiter-Glo ATP luminescence
[7] = JHH-DIPG-1 glioma cell viability, MIPE5.0 library, CellTiter-Glo luminescence, qHTS (AID 1347067; cut-off not given, nearly all actives have AC50 up to about 26 µM;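 further: cells exposed to compound for 48 hours before readout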); settings: JHH-DIPG-1 glioma viability, CellTiter-Glo ATP luminescence
[8] = growth inhibition of DIPG cells – cell-based, MIPE5.0 library, qHTS (AID 1347068; cut-off not given, nearly all actives have IC50 up to about 30 µM;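 on IC50: cells exposed to compound for 48 hours before viability readout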); settings: SU-DIPG-XXV viability
[9] = viability loss with induced miR-34 in A549 – imaging, A549 dox-inducible miR-34, nuclei and caspase counts, primary screen (AID 1347080;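 active means compounds whose cell count with miR-34 switched on is under 0.7 times the count with it off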); settings: A549 miR-34 inducible, Hoechst nuclei count, 48 h
[10] = MELAS cybrid and Rieske KO viability enhancers – cell-based, MELAS cybrids, Rieske KO mouse fibroblasts, CellTiter-Glo, primary screen (AID 1508586;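 active means mean z-score across replicates of 1.96 or higher in either the MELAS or the Rieske mutant cell line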;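 further: z relative to plate mean and SD of compound and empty wells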); settings: low glucose
[11] = viability loss in pontine glioma line – cell-based, SU-DIPG-XIII, MIPE4.0, CellTiter-Glo, qHTS, dose response (AID 1347061; cut-off not given, nearly all actives have AC50 up to about 37 µM;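 further: cells exposed to compound for 48 hours before readout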); settings: CellTiter-Glo ATP luminescence
[12] = drug combination growth inhibition, ovarian cancer – cell-based, oncology-focused library, rucaparib conditional, profiling panel (AID 1508598); settings: patient-derived ovarian cancer cells, CellTiter-Glo viability, 144 h, stronger effect = lower value
[13] = compounds altering HSF1 focus formation in cells – imaging, Selleck Cancer Library (AID 1347162; in the data active means plate-normalised HSF1 focus index below about 0.46); settings: human cells, HSF1 nuclear foci imaging, at 10 µM; SSMD: measured here: HSF1 foci SSMD mean; cell count: measured here: cell number; plate-normalised HSF1 focus index: stronger effect = lower value
[14] = stronger effect = lower value, cell number ratio, induced over uninduced
[15] = measured here: relative caspase fold change +Dox/-Dox
[16] = measured here: total cells with miR-34 induction, stronger effect = lower value
[17] = measured here: total cells without miR-34 induction
[18] = MELAS cybrid survival, CellTiter-Glo 48 h, stronger effect = higher value
[19] = Rieske KO mouse fibroblast survival, CellTiter-Glo 72 h
[20] = at 0.000305 µM, OCI-C5x cells, with rucaparib 10 µM, 100% = cells with rucaparib alone
[21] = at 0.000305 µM, OCI-C5x cells, without rucaparib
[22] = at 0.000305 µM, OCI-P5x cells, with rucaparib 20 µM, 100% = cells with rucaparib alone
[23] = at 0.000305 µM, OCI-P5x cells, without rucaparib
[24] = at 0.00122 µM, OCI-C5x cells, with rucaparib 10 µM, 100% = cells with rucaparib alone
[25] = at 0.00122 µM, OCI-C5x cells, without rucaparib
[26] = at 0.00122 µM, OCI-P5x cells, with rucaparib 20 µM, 100% = cells with rucaparib alone
[27] = at 0.00122 µM, OCI-P5x cells, without rucaparib
[28] = at 0.00488 µM, OCI-C5x cells, with rucaparib 10 µM, 100% = cells with rucaparib alone
[29] = at 0.00488 µM, OCI-C5x cells, without rucaparib
[30] = at 0.00488 µM, OCI-P5x cells, with rucaparib 20 µM, 100% = cells with rucaparib alone
[31] = at 0.00488 µM, OCI-P5x cells, without rucaparib
[32] = at 0.0195 µM, OCI-C5x cells, with rucaparib 10 µM, 100% = cells with rucaparib alone
[33] = at 0.0195 µM, OCI-C5x cells, without rucaparib
[34] = at 0.0195 µM, OCI-P5x cells, with rucaparib 20 µM, 100% = cells with rucaparib alone
[35] = at 0.0195 µM, OCI-P5x cells, without rucaparib
[36] = at 0.0781 µM, OCI-C5x cells, with rucaparib 10 µM, 100% = cells with rucaparib alone
[37] = at 0.0781 µM, OCI-C5x cells, without rucaparib
[38] = at 0.0781 µM, OCI-P5x cells, with rucaparib 20 µM, 100% = cells with rucaparib alone
[39] = at 0.0781 µM, OCI-P5x cells, without rucaparib
[40] = at 0.313 µM, OCI-C5x cells, with rucaparib 10 µM, 100% = cells with rucaparib alone
[41] = at 0.313 µM, OCI-C5x cells, without rucaparib
[42] = at 0.313 µM, OCI-P5x cells, with rucaparib 20 µM, 100% = cells with rucaparib alone
[43] = at 0.313 µM, OCI-P5x cells, without rucaparib
[44] = at 1.25 µM, OCI-C5x cells, with rucaparib 10 µM, 100% = cells with rucaparib alone
[45] = at 1.25 µM, OCI-C5x cells, without rucaparib
[46] = at 1.25 µM, OCI-P5x cells, with rucaparib 20 µM, 100% = cells with rucaparib alone
[47] = at 1.25 µM, OCI-P5x cells, without rucaparib
[48] = at 5 µM, OCI-C5x cells, with rucaparib 10 µM, 100% = cells with rucaparib alone
[49] = at 5 µM, OCI-C5x cells, without rucaparib
[50] = at 5 µM, OCI-P5x cells, with rucaparib 20 µM, 100% = cells with rucaparib alone
[51] = at 5 µM, OCI-P5x cells, without rucaparib

Cc1cc(CN2CCN(c3c(Br)cnc4nc(-c5ccc(N6CCN(C)CC6)cc5)[nH]c34)CC2)no1
-0.677: z-score [10, 19]
inactive: fold change [9, 14] 1.05 | z-score [10, 18] -0.545
0.921: fold change [9, 15]
active: AC50 [1] 1.66 µM | AC50 [2] 7.43 µM | AC50 [3] 5.26 µM | AC50 [4] 3.32 µM | AC50 [5] 1.05 µM | AC50 [6] 14.8 µM | AC50 [7] 2.63 µM | IC50 [8] 8.33 µM
3250: cell count [9, 17]
3400: cell count [9, 16]

Cc1nc(NC(=O)N2CCC[C@H]2C(N)=O)sc1-c1csc(C(C)(C)C)n1
active: AC50 [1] 11.8 µM | AC50 [2] 4.69 µM | AC50 [3] 2.96 µM | AC50 [4] 7.42 µM | AC50 [5] 4.68 µM | AC50 [6] 9.35 µM

COC(=O)Nc1ccc(-c2nc(N3CCOCC3)c3cnn(C4CCN(Cc5cccnc5)CC4)c3n2)cc1
active: AC50 [1] 5.25 µM | AC50 [2] 6.62 µM | AC50 [3] 0.235 µM | AC50 [4] 6.61 µM | AC50 [5] 1.48 µM | AC50 [6] 14.8 µM | AC50 [7] 6.61 µM | IC50 [8] 13.2 µM

C/C(=N\NC(=S)N1CCC1)c1ccccn1
active: AC50 [1] 0.00934 µM | AC50 [2] 1.48 µM | AC50 [3] 0.0105 µM | AC50 [4] 0.0235 µM | AC50 [5] 0.0132 µM | AC50 [6] 9.35 µM

Cc1c(NC(=O)OC[C@@H]2COCCN2)cn2ncnc(Nc3ccc4c(cnn4Cc4cccc(F)c4)c3)c12
inactive: outcome [11] | viability [12, 20] 137% | viability [12, 21] 137% | viability [12, 22] 115% | viability [12, 23] 112% | viability [12, 24] 131% | viability [12, 25] 144% | viability [12, 26] 114% | viability [12, 27] 111% | viability [12, 28] 117% | viability [12, 29] 132% | viability [12, 30] 109% | viability [12, 32] 119% | viability [12, 33] 133% | viability [12, 34] 109% | viability [12, 36] 116% | viability [12, 37] 139% | viability [12, 38] 111% | viability [12, 40] 121% | viability [12, 41] 133% | viability [12, 42] 103% | viability [12, 44] 121% | viability [12, 45] 140% | viability [12, 49] 144%
active: AC50 [1] 23.5 µM | viability [12, 31] 96.9% | viability [12, 35] 98.1% | viability [12, 39] 98% | viability [12, 43] 96.4% | viability [12, 46] 96.9% | viability [12, 47] 92.8% | viability [12, 48] 89.2% | viability [12, 50] 92.1% | viability [12, 51] 96.9%

CC(C)C[C@@H](C=O)NC(=O)[C@H](CC(C)C)NC(=O)[C@H](CC(C)C)NC(=O)OCc1ccccc1 (Cbz-Leu-Leu-Leu-aldehyde)
inactive: fold change [9, 14] 1.07 | plate-normalised HSF1 focus index [13] 1.43
1.23: fold change [9, 15]
638: cell count [9, 16]
595: cell count [9, 17]
active: AC50 [1] 0.468 µM | AC50 [2] 0.166 µM | AC50 [3] 0.148 µM | AC50 [4] 0.059 µM | AC50 [5] 0.148 µM | AC50 [6] 0.296 µM | AC50 [7] 0.468 µM | IC50 [8] 0.263 µM
7.09: SSMD [13]
6800: cell count [13]

C=CC(=O)Nc1ccc2ncnc(Nc3ccc(OCc4cccc(F)c4)c(Cl)c3)c2c1
active: AC50 [1] 5.25 µM | AC50 [2] 23.5 µM | AC50 [3] 1.32 µM | AC50 [4] 11.8 µM | AC50 [5] 6.61 µM | AC50 [6] 4.69 µM | AC50 [7] 8.33 µM | IC50 [8] 14.8 µM
4290: cell count [9, 16]
2.08: fold change [9, 15]
5610: cell count [9, 17]
0.764: z-score [10, 19]
inactive: fold change [9, 14] 0.764 | z-score [10, 18] -0.263

CN1CCN(CCOc2cc(OC3CCOCC3)c3c(Nc4c(Cl)ccc5c4OCO5)ncnc3c2)CC1
1170: cell count [9, 16]
1330: cell count [9, 17]
-0.384: z-score [10, 19]
7430: cell count [13]
active: viability [12, 20] 98.7% | viability [12, 21] 98.5% | viability [12, 22] 98.8% | viability [12, 25] 98.2% | viability [12, 27] 90.6% | viability [12, 28] 97.5% | viability [12, 29] 94.4% | viability [12, 31] 91.3% | viability [12, 33] 94.6% | viability [12, 34] 96.6% | viability [12, 35] 89% | viability [12, 37] 94.2% | viability [12, 38] 82.4% | viability [12, 39] 83% | viability [12, 41] 95.8% | viability [12, 42] 69% | viability [12, 43] 72.2% | viability [12, 44] 91.7% | viability [12, 45] 87.9% | viability [12, 46] 58.9% | viability [12, 47] 64.4% | viability [12, 48] 32.8% | viability [12, 49] 53.2% | viability [12, 50] 5.51% | viability [12, 51] 52.2%
1: fold change [9, 15]
-0.947: SSMD [13]
inactive: outcome [1] | outcome [11] | outcome [5] | outcome [7] | outcome [8] | fold change [9, 14] 0.876 | plate-normalised HSF1 focus index [13] 0.94 | z-score [10, 18] 0.931 | viability [12, 23] 104% | viability [12, 24] 107% | viability [12, 26] 102% | viability [12, 30] 102% | viability [12, 32] 107% | viability [12, 36] 105% | viability [12, 40] 104%

Clc1ccc(COC(Cn2ccnc2)c2ccc(Cl)cc2Cl)cc1 (stereo not given)
active: AC50 [1] 18.6 µM | AC50 [5] 16.6 µM | AC50 [7] 13.2 µM
inactive: outcome [11]

NS(=O)(=O)c1cccc2c1C(=O)c1cccc(O)c1C2=O
active: AC50 [1] 2.35 µM | AC50 [2] 1.18 µM | AC50 [3] 0.332 µM | AC50 [4] 1.18 µM | AC50 [5] 1.86 µM | AC50 [6] 0.526 µM | AC50 [7] 2.09 µM | IC50 [8] 9.34 µM

Cc1cc(SCc2sc(-c3ccc(C(F)(F)F)cc3)nc2C)ccc1OCC(=O)O
inactive: outcome [1] | outcome [2] | outcome [3] | outcome [4] | outcome [5] | outcome [6] | outcome [7] | outcome [8]

C[C@H](NC(=O)/C(C#N)=C/c1cccc(Br)n1)c1ccccc1
active: AC50 [1] 7.42 µM | AC50 [2] 9.35 µM | AC50 [3] 7.43 µM | AC50 [4] 7.42 µM | AC50 [5] 3.72 µM | AC50 [6] 14.8 µM | AC50 [7] 9.34 µM
